Compound activity (PubChem)
Nrf2 activator – qHTS of Nrf2 Activators | AREc32 ARE-luciferase reporter (MCF7-derived line), luminescence, 24 h | Potency, µM (doses to about 46.1 µM), without a hit: at the top dose activation, actives largely listed as activators | 0.31% of 410,000 active | AID 624171, 2012; note: % of control where 0% means no effect; nearly all actives have a fitted effect of over 65% in size
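ARE-driven firefly luciferase activity in AREc32 cells measured after a 24 hr compound exposure at 37 deg C, using Steady-Glo reagent and a 30 min room-temperature hold.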
ELG1 repair inh – qHTS screen for small molecules that inhibit ELG1-dependent DNA repair in human embryonic kidney (HEK293T) cells expressing luciferase-tagged ELG1; HEK293T ELG1-luciferase reporter, luminescence, 16 h; DNA damage induced by 5-fluorouridine; Potency, µM (series often up to 46.1 µM), inactives show top-dose activity change, negative = inhibition, most hits filed as inhibitors; 2.3% of 330,000 active; AID 504467, 2011; note: % is set by controls: 0 for no effect and ±100 for the full control effect; nearly all actives have a fitted effect of over 55% in size
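5-Fluorouridine DNA damage + compound/DMSO, 2,000 cells/well, 16 h, 37 °C/5% CO2. ONE-Glo, 30 min RT, luminescence. Readout = decrease in reporter signal.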
Nrf2 inh – Nrf2 qHTS screen for inhibitors; A549 ARE-Fluc reporter, luciferase luminescence, 18-24 h; Potency, µM (top dose mostly 46 µM), for the others: top-dose activity change, negative = inhibition, most hits filed as inhibitors; 2.1% of 360,000 active; AID 504444, 2011; note: % is set by controls: 0 for no effect and ±100 for the full control effect; nearly all actives have a fitted effect of over 60% in size
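Concentration-response testing used A549 ARE_Fluc cells at 5000 cells/well. Following an 18-24 h compound incubation, viability was read by fluorescence (Ex 405/Em 525) and luciferase output by luminescence.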
A549 tox – Nrf2 qHTS screen for inhibitors: counterscreen for cytotoxicity; Potency, µM (highest dose often 46 µM), for the others: at the highest dose activity change, negative = cytotoxicity, actives largely listed as inhibitors; 0.16% of 390,000 active; A549 ARE-Fluc cells, CellTiter-Fluor viability, 18-24 h; note: % is set by controls: 0 for no effect and ±100 for the full control effect
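A549 ARE-Fluc cells in 5% FBS OPTI-MEM, 5000 cells/well, rested 2 h then exposed to compounds in concentration-response for 18-24 h at 37 °C. Viability by CellTiter-Fluor fluorescence (Ex 405/Em 525) after 30 min; luciferase luminescence (BugLite, 15 min, RT) read afterwards.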
* marks the source's active call; other numbers are inactive results; ? = inconclusive; . = not tested or not shown; [ ] = another dose, or the depositor's remark. Hits are enriched below; roughly 3.7% of the tested compounds scored in any of these assays. Calls come from the whole dose curve; as a rule, active = well fitted curve in the direction sought with a large enough effect; inconclusive = small, poorly fitted or top-dose-only effect, or another doubt; inactive = no such curve, though single readings can be large; an effect the other way counts as inactive or inconclusive. Potency is the fitted concentration of half-maximal effect.

SMILES	Nrf2 activator	ELG1 repair inh	Nrf2 inh	A549 tox
COc1ccc(CCn2c(=O)c3cccnc3n(CC(=O)Nc3ccc(C)c(F)c3)c2=O)cc1OC	0.4%	.	12.8%	-3.7%
Cn1nnnc1Sc1ncnc2scc(-c3cc4ccccc4o3)c12	?	20.6µM*	?	-27.4%
Nc1nc(SCC(=O)Nc2cccc(F)c2)n[nH]1	0.3%	?	6.3%	-0.6%
Cc1cc(C)cc(NC(=O)c2cc(CN3CCCC3)on2)c1	4.2%	.	?	-16.2%
Cc1ccc(NC(=O)CSc2nc(-c3ccco3)nc3cc(=O)[nH]n23)c(Cl)c1	4.2%	?	5.9%	-3.1%
CC1CN(S(=O)(=O)c2cccc(C(=O)OC(C)C(=O)NC3CCCCC3C)c2)CC(C)O1 (configuration not stated)	2.3%	?	3.6%	2.6%
Cc1ccc(C(=O)Nc2ccc(S(=O)(=O)N(Cc3ccccc3)c3ccccc3)cc2)cc1	0.3%	.	?	-0.8%
N#Cc1ccccc1NC(=O)c1ccccc1OCC(=O)NCc1ccco1	11.2µM*	-6.0%	0.1%	9.6%
COc1cc(NC(=O)c2cccc3c2C(=O)N(C2CCCCC2)C3)cc(OC)c1OC	-0.8%	4.61µM*	?	-5.5%
CCOC(=O)c1ccccc1NC(=O)c1cccc2c1C(=O)N(C1CCN(C(=O)OCC)CC1)C2	0.4%	18.4µM*	-22.4%	2.1%
CCCCn1nc(C(=O)NC2CCCCCC2)c2ccccc2c1=O	-0.3%	18.3µM*	?	0.9%
Cc1ccc(C(C)C)c(OCC(=O)NN=C2CCCC(=O)C2)c1	2.5%	6.3%	-4.1%	4.2%
c1coc(CNc2ncnc3c2[nH]c2ccccc23)c1	.	.	16.4µM*	-2.7%
CC(=O)Nc1ccc(S(=O)(=O)N[C@@H](C)C(=O)N2CCN(c3ccccn3)CC2)cc1	0.3%	.	-16.9%	-0.9%
CCc1ccc(C2NC(=O)c3[nH]nc(-c4cccc(OC)c4)c32)cc1 (configuration not stated)	4.8%	.	7.31µM*	-9.1%
COc1cc2c(cc1OC)C(c1ccc(F)cc1)N(c1ccccc1)C(=O)C2 (configuration not stated)	7.4%	.	-8.4%	1.1%
COc1ccccc1NC(=O)C1=C(C)Nc2nc(-c3cccnc3)nn2C1c1ccccn1 (configuration not stated)	0.4%	.	5.5%	3.0%
Fc1ccc(N2CCN(c3ncnc4c3nnn4Cc3ccccc3Cl)CC2)cc1	-0.9%	.	13µM*	2.1%
CC(=O)NC(C)(c1ccccc1)c1nc(-c2ccc(N(C)C)cc2)cs1 (configuration not stated)	1.0%	.	.	.
COc1ccc(-c2cn3c(C)c(C(=O)N4CCc5ccccc5C4)sc3n2)cc1	0.2%	?	16.4µM*	-4.6%
C=CCn1c(C)cc(C(=O)COC(=O)c2ccc(N)c([N+](=O)[O-])c2)c1C	-0.1%	?	?	-11.2%
CCCCCn1nc(C(=O)N2CCc3ccccc32)c2ccccc2c1=O	0.4%	11.2µM*	?	7.0%
COc1ccc(NC(=S)N(CCc2nc3cc(C)c(C)cc3[nH]2)Cc2cccnc2)cc1	2.7%	16.4µM*	-17.4%	-17.4%
COC(=O)C1=C(C)N(c2cc(Cl)cc(Cl)c2)C(=O)C1	?	-11.1%	9.2µM*	-15.0%
Cn1c(=O)c2c(nc(NCCO)n2CCCc2ccccc2)n(C)c1=O	0.5%	20.6µM*	20.6µM*	-0.1%
SMILES	Nrf2 activator	ELG1 repair inh	Nrf2 inh	A549 tox
CN(C)c1ccc(C(C(=O)NC2CCCCC2)N(Cc2ccco2)C(=O)c2snc(C(N)=O)c2N)cc1 (configuration not stated)	3.4%	?	14.6µM*	?
Cc1ccc(SCCc2cc[n+](CC(=O)c3ccccc3)cc2)cc1	0.2%	?	29.5%	2.8%
O=C(NC(=S)/C(=C1\CCCCCN1)[N+](=O)[O-])c1ccccc1	?	?	?	3.0%
CCOC(=O)c1c(NC(=S)N2CCN(C)CC2)sc2c1CCN(C(=O)OCC)C2	-1.7%	16.4µM*	4.0%	-14.7%
Cn1c(=O)c2c(nc(N/N=C/c3cccnc3)n2Cc2ccccc2)n(C)c1=O	4.6%	?	?	-0.2%
N#Cc1ccccc1NC(=S)NC(=O)c1cccs1	15.8µM*	?	1.2%	1.9%
CNC(=S)N(Cc1ccco1)Cc1cc2cc(OC)ccc2[nH]c1=O	3.4%	?	-11.5%	-7.9%
CN(c1ccccc1)S(=O)(=O)c1ccc(C(=O)Nc2nnc(-c3ccco3)o2)cc1	-3.8%	16.4µM*	?	-6.3%
Cc1nc2ccccc2c(=O)n1Cc1ccco1	4.0%	-4.7%	-13.9%	0.0%
O=C(NNc1c2ccccc2nc2ccccc12)c1cccc(O)c1	9.5%	14.6µM*	2.2%	-6.7%
CC(=O)NC(c1cccc(F)c1)c1nc(-c2cnc3ccccc3c2)cs1 (configuration not stated)	8.1%	.	.	.
O=S(=O)(NCCc1ccc(F)cc1)c1ccc(F)cc1Br	0.5%	-1.3%	-0.2%	-4.1%
Cn1c2c(c(=O)n(C)c1=O)C(C(F)(F)F)(C(F)(F)F)N=C(c1ccc(Cl)cc1)N2	0.9%	0.651µM*	2.31µM*	5.8µM*
CCC(=O)N1CCN(c2ccc(Cl)cc2NC(=O)c2ccc([N+](=O)[O-])o2)CC1	11.2µM*	-16.7%	-3.7%	-5.3%
O=S(=O)(c1ccc2c(c1)OCCO2)N1CCN(S(=O)(=O)c2ccc(Cl)cc2F)CC1	.	.	3.6%	-1.1%
CCC(=O)Nc1nnc2n1CCS2	-0.9%	.	.	-15.1%
O=C(Nc1nccs1)c1nc(-c2ccccc2)n(-c2ccccc2)n1	0.3%	?	-2.8%	0.0%
CCc1ccc(CNC(=O)C(CC)n2nc(C)c3c(C)n(-c4ccccc4)nc3c2=O)cc1 (configuration not stated)	0.2%	.	?	3.2%
Cc1cccc(N2CC(C(=O)Nc3nnc(SCc4ccccn4)s3)CC2=O)c1 (configuration not stated)	-0.1%	-1.2%	4.9%	1.4%
COc1ccc(-c2csc(/C(C#N)=C\c3ccc(O)c([N+](=O)[O-])c3)n2)cc1OC	-0.4%	14.6µM*	-21.5%	-13.6%
COc1ccc(NC(=O)CSc2nnc3c4c(nc(-c5ccccc5)n23)CC(C)(C)OC4)cc1	0.0%	18.4µM*	?	0.9%
Clc1cccc(OCc2nc(-c3ccncc3)n[nH]2)c1	0.0%	4.0%	20.6µM*	-1.2%
CCOc1cc(/C=N/NC(=O)CN(CCc2ccccc2)S(=O)(=O)c2ccc(NC(C)=O)cc2)ccc1O	4.9%	25.9µM*	6.2%	-0.1%
COc1ccc(Cl)cc1C(=O)NNC(=O)c1cccc([N+](=O)[O-])c1	18.8%	3.3%	-3.0%	-0.1%
CN(CC(=O)Nc1ccc(F)cc1)C(=O)c1cc(-c2ccco2)nc2ccccc12	17.5%	?	-2.7%	-5.5%
Cc1c(Cc2ccccc2)c(=O)n2c([nH]c3ccccc32)c1C#N	-0.3%	2.31µM*	14.6µM*	-20.7%
Cc1ccc2[nH]c3c(N4CCc5ccccc5C4)ncnc3c2c1	8.6%	?	7.31µM*	-27.3%
COc1ccc(CC2(CO)CCN(S(=O)(=O)c3sccc3C)CC2)cc1	0.8%	18.3µM*	-24.1%	-7.7%
